Experimental data as given in PubChem BioAssay (EPA / NIEHS).
More than one record can exist for a structure, and the calls need not agree. Calls of active or inactive are those of the source. How the source made its calls: active means hit-call score of the fitted dose curve at least 0.9, where 1 is the maximum; inactive means score below 0.9.

Experiment: ATG_M_19_CIS: Attagene CIS-FACTORIAL HepG2 Assay for M19 Transcription Factor (Internal Marker) (AID 2282939)
Details: HepG2 Attagene CIS-FACTORIAL M19 internal marker reporter; actives raise or lower the signal
Experimental: ATG_CIS is a cell-based, multiplexed-readout assay that uses HepG2, a human liver cell line, with measurements taken at 24 hours after chemical dosing in a 24-well plate.ATG_M_19_CIS is one of 52 assay component(s) measured or calculated from the ATG_CIS assay. It is designed to make measurements of mRNA induction, a form of inducible reporter, as detected with fluorescence intensity signals by Reverse transcription polymerase chain reaction (RT-PCR) and Capillary electrophoresis technology.Data from the assay component ATG_M_19_CIS was analyzed into 1 assay endpoint. This assay endpoint, ATG_M_19_CIS, was analyzed with bidirectional fitting relative to DMSO as the negative control and baseline of activity. Using a type of inducible reporter, measures of mRNA for gain or loss-of-signal activity can be used to understand the background control at the transcription factor-level as they relate to the gene . Furthermore, this assay endpoint can be referred to as a secondary readout, because this assay has produced multiple assay endpoints where this one serves a background control function. To generalize the intended target to other relatable targets, this assay endpoint is annotated to the background measurement intended target family, where the subfamily is internal marker.
Human liver HepG2 cells are transiently transfected with multiple reporter transcription units (MRTUs) in 6-well plates using FuGene 6 reagent (Roche; 3 ml FuGene/1 mg DNA). The MRTU constructs are regulated by a cis-regulating element (promoter). […] A major difference between the CIS and TRANS system is that in CIS activities of endogenous TFs are measured, whereas the TRANS assay evaluates changes in activities of exogenous, chimeric NR-Gal4 proteins. […] At the end of 24 hour incubation, total RNA was isolated using TriZol reagent (Invitrogen). The isolated RNA is then reverse-transcribed using oligo(dT) primer and Mo-MLV reverse transcriptase (Invitrogen) with DNAse I (Ambion) treatment for 30 min. The one-tenth of the produced cDNA was amplified by PCR using Taq DNA polymerase (Invitrogen) and two reporter sequence-specific primers. The PCR products were fluorescently labeled by primer extension with 6-arboxyfluorescein (6-FAM) 5'-labeled reporter sequence-specific primer (2 min at 95 C, 20 s at 68 C and 10 min at 72 C) and these products were digested with 5U of HpaI (New England Biolabs) for 2h at 37 C. The fragments were purified using Qiaquick PCR columns (Qiagen), analyzed on an ABI 3130xL genetic analyzer (Applied Biosystems) with peak positions identified by using a set of X-rhodamine (ROX)-labeled MapMarker1000 molecular weight standards (BioVentures). The raw capillary electrophoresis data was processed using Attagraph software (Attagene).

Structure (SMILES) | outcome | AC50
O=S(=O)(O)c1ccc2cc(O)ccc2c1 | inactive | –
CCCCCCCCCCCC[N+](C)(C)CCCCCCCCCCCC | inactive | –
C=CC(=O)OCCC(F)(F)C(F)(F)C(F)(F)C(F)(F)C(F)(F)C(F)(F)F | inactive | –
FC1(F)C=CC(F)(F)C1(F)F | inactive | –
FC(F)=C(F)C(F)(F)C(F)(F)C(F)(F)C(F)F | inactive | –
CCCCCCOC(=O)c1ccc(O)cc1 | inactive | –
NNC(=O)CCCCC(=O)NN | inactive | –
COc1cc(OC)nc(NC(=O)NS(=O)(=O)Nc2ccccc2C(=O)N(C)C)n1 | inactive | –
CCC(=O)C=Cc1ccc(OC)cc1 | inactive | –
O=S(=O)(c1ccc(OCc2ccccc2)cc1)c1ccccc1O | inactive | –
CC1COCc2cc3c(cc21)C(C)(C)C(C)C3(C)C (stereo not given) | inactive | –
O=S(=O)(O)C(F)(F)C(F)(F)C(F)(F)C(F)(F)C(F)(F)C(F)(F)C(F)(F)C(F)(F)C(F)(F)C(F)(F)F | inactive | –
CCCCC=O | inactive | –
CC1CCC(CO)CC1 (stereo not given) | inactive | –
CCCCCCCCCCCC(=O)NCCCN(C)C | inactive | –
CCCCCCCCCCCC[N+](C)(C)Cc1ccccc1 | inactive | –
CCCCCCCC(OC)OC | inactive | –
NCc1cccc(CN)c1 | inactive | –
O=C(OC(=O)C(F)(F)C(F)(F)F)C(F)(F)C(F)(F)F | inactive | –
Oc1ccc(Cc2ccccc2O)cc1 | inactive | –

Structure (SMILES) | outcome | AC50
Cc1cc(C(C)(C)C)c(O)c(C(C)(C)C)c1 | inactive | 97.1 µM (active)
CCOCCOCC | inactive | –
O=C(F)C(F)(F)C(F)(F)C(F)(F)C(=O)F | inactive | –
O=C(c1cc(O)c(O)c(O)c1)c1ccc(O)c(O)c1O | inactive | –
CC1=CC(=O)c2ccccc2C1=O | inactive | –
CS(=O)(=O)c1ccc([C@@H](CC2CCCC2)C(=O)Nc2cnccn2)cc1Cl | inactive | –
Oc1cccc2c(O)cccc12 | inactive | –
O=C(CCCN1CCC(O)(c2ccc(Cl)cc2)CC1)c1ccc(F)cc1 | inactive | –
FC(F)(F)C(F)(F)C(F)(F)C(F)(F)I | inactive | –
O=C1c2ccc(O)c(O)c2C(=O)c2c(O)ccc(O)c21 | inactive | –
CCO[Si](CCC1CCC2OC2C1)(OCC)OCC (stereo not given) | inactive | –
CCc1ccccc1O | inactive | –
CCCCCCCCCCCC | inactive | –
O=C(NCc1ncc(C(F)(F)F)cc1Cl)c1c(Cl)cccc1Cl | inactive | –
CCCCN(C)C | inactive | –
FC(OC(F)(F)C(F)(F)C(F)(F)F)C(F)(F)F (stereo not given) | inactive | –
c1cc2cccc3c4cccc5cccc(c(c1)c23)c54 | inactive | –
COC1=CC(=O)C[C@@H](C)[C@]12Oc1c(Cl)c(OC)cc(OC)c1C2=O | inactive | –
O=C(CC(=O)C(F)(F)C(F)(F)C(F)(F)F)c1cccs1 | inactive | –
